# Measured values taken from PMC5540273 (PLoS ONE, 2017).
# 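Note: kd values determined as follow-up on hits from a single-replicate KINOMEscan panel screen.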
structure (smiles),measurement,setting,value
CSc1ccc(NC2=C(c3ccccc3Cl)C(=O)NC2=O)cc1 [SB-342411],Kd,CLK2,0.46 µM
CN1c2ccc(-c3ccc(C(=O)NCCO)cc3)cc2-c2[nH]ncc2S1(=O)=O,Kd,CLK2,0.7 µM
Fc1cccc(COc2ccc(Nc3ncnc4sc(-c5ccc[nH]5)cc34)cc2Cl)c1 [GW707818],Kd,CLK4,> 10 µM
Cc1ccc(C)c(NC(=O)NCCNc2ccnc(Nc3ccc(F)cc3)n2)c1 [GSK1379878],Kd,CSK,> 10 µM
c1ccc(-c2ccc3c(-c4ccnc(Nc5ccc6c(c5)OCCO6)n4)cnn3n2)cc1 [GW818941],Kd,CSK,> 10 µM
COC(=O)c1c(-c2ccccc2)c2cc(Cl)ccc2c(=O)n1Cc1ccc(S(C)(=O)=O)cc1,Kd,CSNK1G1,> 10 µM
Nc1nc(-c2ccc3c(N)n[nH]c3c2)cc(N2CCC[C@@H](C(=O)Nc3ccccc3)C2)n1.O=C(O)C(F)(F)F.O=C(O)C(F)(F)F [GSK2288359],Kd,CSNK1G2,> 10 µM
O=C(Nc1ccccc1F)NC1CCN(c2ccnc(Nc3ccc(F)cc3)n2)C1 (centres unmarked) [GSK1379722],Kd,CSNK1G2,> 10 µM
